Screening data deposited in PubChem BioAssay by National Center for Advancing Translational Sciences (NCATS).
FMDV inh – antivirals against foot and mouth disease virus; FMDV antiviral cell-based qHTS; Potency, µM (series often up to 57.9 µM), hits mostly inhibitors; actives 1.2% (n = 410,000); calls by dose curve; tested in HEK293T cells; note: read-out not given here; nearly all actives have a fitted effect of over 45% in size
Vaccinia mCherry – inhibitors of vaccinia virus infection (mCherry reporter signal). Potency, µM (highest dose often 36.5 µM), hits mostly inhibitors. actives 0.63% (n = 310,000). Vaccinia virus mCherry reporter infection, fluorescence; calls by dose curve; tested in A549 cells; note: nearly all actives have a fitted effect of over 35% in size
HCMV antiviral – human cytomegalovirus inhibition | actives 4.5% (n = 410,000) | HFF cells, HCMV-luciferase reporter, 72 h; hits give low values | activity change, negative = inhibition, % at 57.5 µM | AID 1259415; in the data active = activity change below about -60%; inconclusive = no clear call, values can overlap the other calls; inactive = above about -39%
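Steps: HFFs plated, 16 h 37C; compounds added; HCMV-luciferase added to MOI 1 PFU/cell; 72 h 37C; OneGlo reagent, 5 min room temperature; luminescence read, normalized to controls.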
VACV Venus inh – inhibitors of vaccinia virus (Venus reporter) | AID 720580 | actives 0.46% (n = 330,000) | Vaccinia virus Venus reporter expression, fluorescence | Potency, µM (series often up to 36.5 µM), most hits filed as inhibitors; calls by dose curve; tested in A549 cells; note: nearly all actives have a fitted effect of over 30% in size
HCV inh – blocks hepatitis C virus | AID 651820 | Huh7.5.1 HCVcc-Cre infection, luciferase reporter, 44 h | actives 3.4% (n = 340,000) | Potency, µM (top dose mostly 41.8 µM), hits mostly inhibitors; active = well fitted inhibition curve with a large enough effect; inconclusive = small, poorly fitted or top-dose-only effect, or another doubt; inactive = no such curve, though single readings can be large or run the other way
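Compounds are dispensed onto cells plated 4 h earlier at 1,000 per well, with HCVcc-Cre virus (about 0.5 moi) added next. Following 44 h of culture, luminescent signal is measured for 15 sec after 15 min with substrate at room temperature.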
A number is an active result; - = inactive; ? = inconclusive; . = no result given; ! = not confirmed by another sample. Most compounds without a hit are left out; they make up all but 7.3% or so of the library.

SMILES | FMDV inh | Vaccinia mCherry | HCMV antiviral | VACV Venus inh | HCV inh
COc1ccc(CC(=O)Nc2ccc3nc(Nc4cccc(Cl)c4)cc(C)c3c2)cc1 | - | ? | -102.2 | ? | .
Cc1nc(C)c(-c2ccc(SCC(=O)Nc3cccc(Cl)c3C)nn2)s1 | - | - | ? | - | ?
Cc1ccc(NC(=O)c2oc3c(c2C)-c2[nH]ncc2CC3)c(Cl)c1 | - | - | - | - | .
Cc1ccc(C)c(N(C(=O)Cn2nnc3ccccc32)C(C(=O)NC(C)(C)C)c2ccsc2)c1 (centres undefined) | . | - | -77.7 | - | ?
CCOCCCNC(=O)c1cc(Sc2cccc(Cl)c2)nc2ccccc12 | - | - | ? | - | .
COc1ccc(C(=O)O/N=C/c2c(C(F)(F)F)nn(C)c2SCc2ccccc2Cl)cc1 | - | . | -82 | . | ?
COC(=O)c1sccc1S(=O)(=O)N(CC(=O)NCc1ccc(F)cc1)c1ccccc1 | - | - | - | - | .
CCCCCC(=C/c1ccccc1)/C=N/Nc1ccc(S(=O)(=O)N2CCOCC2)cc1[N+](=O)[O-] | - | ? | - | - | ?
O=C(Nc1ccccc1F)c1ccc2c(Cl)c3c(nc2c1)CCC3 | 10µM | - | -86.5 | - | .
Cc1cc(Nc2cccc(C(F)(F)F)c2)nc2ccc(NC(=O)Cc3ccc(Cl)cc3)cc12 | ? | - | -102.5 | ? | .
c1ccc(OC2CCCCC2N2CCOCC2)cc1 (centres undefined) | - | - | - | - | .
CN=c1scc(-c2ccccc2F)n1/N=C/c1ccc(O)c(O)c1O | 3.5µM | - | -78 | - | -
CCCCc1nc2cc(C(=O)NCc3cn(C)nc3C)ccc2o1 | - | - | - | - | 12.6µM
Cc1nn(C)cc1CNC(=O)c1cc2n(n1)C(C(F)(F)F)CC(c1cccs1)N2 (centres undefined) | . | - | ? | - | ?
Cn1nnnc1SCc1ccc(C(=O)Nc2nccs2)cc1 | - | - | - | - | -
O=C(Nc1cc2c(cc1[N+](=O)[O-])OCCO2)c1cccnc1 | - | - | - | - | -
CC(C)NC(=O)c1cnn2c1NC(c1cccs1)CC2C(F)(F)F (centres undefined) | - | - | ? | - | 2.82µM
CC(=O)c1ccc(NC(=O)Nc2sc3nc4n(c(=O)c3c2C)CCC(C)CC4)cc1 (centres undefined) | - | - | - | - | .
O=C(Cc1ccccc1)Nc1ncccc1Cl | - | - | - | - | -
Cc1ccc(S(=O)(=O)CC(CN2CCOCC2)N2CCOCC2)cc1 (centres undefined) | - | - | - | - | -
Cc1nn(C)c(C)c1CNC(=O)c1nn2c(c1Cl)NC(c1cccs1)CC2C(F)(F)F (centres undefined) | . | ? | -85.6 | ? | ?
CCCCN(CC)CCNC(=O)c1ccc2c(Cl)c3c(nc2c1)CCC3 | - | ? | - | - | ?
COc1cccc(CC(=O)OCC(=O)NC(=O)c2ccc(OC(F)F)cc2)c1 | - | - | - | - | -
N#CCCn1c(=O)c(-c2ccccc2)nc2cnc(N3CCNCC3)nc21 | - | . | . | . | .
Cc1ccc2nc3sc(C(=O)Nc4ccc(N5CCOCC5)cc4)c(N)c3cc2c1 | . | . | . | . | -
SMILES | FMDV inh | Vaccinia mCherry | HCMV antiviral | VACV Venus inh | HCV inh
CCOc1ccc2nc(NC(=O)c3cc(=O)c4cc(C)cc(C)c4o3)sc2c1 | - | - | - | - | .
CC(C)(C)[C@H](N)C(=O)N[C@H]1CCC2C3CC=C4C[C@@H](O)CC[C@]4(C)C3CC[C@@]21C (some centres undefined) | - | ? | -99 | ? | 11µM
Cn1c(=NC(=O)CS(=O)(=O)c2ccccc2)sc2cc([N+](=O)[O-])ccc21 | - | - | -87.2 | - | -
CCOCCCNC(=O)c1cc(Sc2ccc(C)cc2)nc2ccccc12 | ? | - | -60.4 | - | ?
Cc1nc(N2CCN(Cc3ccccc3)CC2)c(C#N)c2c1COC(C)(C)C2 | ? | . | ? | - | 11.2µM
Cc1c(C(=O)NCCCN2CCCC2=O)cnn1-c1ncc2c(n1)-c1ccccc1CC2 | - | ? | . | - | .
COCC1CCN(C(=O)c2oc3c(F)cccc3c2C)C1 (centres undefined) | - | . | - | . | -
COc1ccc(NC(=O)Cn2c(SCc3ccc(F)cc3)nc3cccnc32)c(OC)c1 | - | - | - | - | .
Cc1ccc(CN(c2ccc(C(=O)N3CCc4ccccc4C3)cc2)S(C)(=O)=O)cc1 | ? | . | - | . | 10µM
CCCCN(C=O)c1c(CC)nc2c(OCc3cccc(Cl)c3)cccn12 | - | ? | - | ? | .
O=S(=O)(NC1CCCC1)OCC(Cl)(Cl)Cl | - | - | -63 | - | 0.32µM
CS(=O)(=O)N(Cc1ccccc1)c1ccc(C(=O)N2CCN(c3cccc(Cl)c3)CC2)cc1 | ? | . | - | . | 8.9µM
CCCCNC(=O)CCCn1c(=O)c2ccccc2n(Cc2ccccc2C)c1=O | - | - | - | - | .
COc1ccc(C2=CN(Cc3ccccc3)C(c3ccccc3)CC2=O)cc1 (centres undefined) | - | - | - | - | ?
Cc1ccc(Nc2ncc(C(=O)N3CCN(c4cccc(Cl)c4)CC3)c3ccccc23)cc1Cl | - | - | - | - | .
CCc1ccccc1NC(=O)COC(=O)c1c(C)nsc1NC | ? | . | ? | . | 4.47µM
CCCCc1nc2cc(C(=O)NCc3nccn3CC)ccc2o1 | - | . | - | . | -
CC(C)(C)c1ccc(S(=O)(=O)N2CC3CC(C2)c2cccc(=O)n2C3)cc1 (centres undefined) | . | - | - | - | -
O=C(NCc1ccccc1)c1nc2ccccc2nc1-c1ccc(F)cc1 | . | . | - | . | .
O=C(O)c1cnn2c1NC(c1cccs1)CC2C(F)(F)F (centres undefined) | - | . | - | - | -
CN1CCc2c(c3ccccc3n2Cc2ccccc2)C1 | - | 28.2µM! | - | 12.6µM! | -
Cc1nc2c(OCc3cc(Cl)cc(Cl)c3)cccn2c1N(C)C(=O)CCC1CCCC1 | - | - | - | - | .
Cc1ccc2cccc(S(=O)(=O)N3CCCc4ccccc43)c2n1 | - | . | -65 | . | ?
CC(=O)C1CCC2C3CC=C4CC(SC(=N)N)CCC4(C)C3CCC12C (centres undefined) | - | ? | - | 16µM | ?
O=C(N/N=C/c1ccccc1O)C(=O)N1CCCCCC1 | - | 7.94µM | - | - | -
SMILES | FMDV inh | Vaccinia mCherry | HCMV antiviral | VACV Venus inh | HCV inh
CCCCN1CCc2nc(N3CCN(c4ncccn4)CC3)ncc2C1 | - | - | - | - | .
O=C(c1ccccc1)c1cc([N+](=O)[O-])ccc1N1CCOCC1 | - | ? | ? | ? | -
CC(=O)Nc1ccc(N2CCC(C)CC2)c([N+](=O)[O-])c1 | - | - | ? | - | -
CS(=O)(=O)N(Cc1ccc(C(=O)N2CCc3ccccc3C2)cc1)c1ccccc1 | - | - | ? | - | ?
CCN(CC(=O)Nc1c(F)cccc1F)C(=O)c1ccc(OC)c(S(=O)(=O)NC2CCCC2)c1 | - | - | -71.6 | - | .
O=S(=O)(NC1CCCCCCC1)OCC(Cl)(Cl)Cl | - | - | - | ? | -
CC(=O)Oc1ccc(C(=O)Nc2ccc(C3(C#N)CCCC3)cc2)cc1 | - | . | - | . | 14µM
O=c1[nH]c2ccccc2n1C1CCN(C(c2cccs2)c2nnnn2-c2ccc3c(c2)OCCO3)CC1 (centres undefined) | - | ? | -80.0 | ? | .
CC1CCCN(CCCNC(=O)c2cc(Sc3ccc(F)cc3)nc3ccccc23)C1 (centres undefined) | - | - | -71.3 | - | .
